# Measurements reported in PubChem BioAssay (Tox21).
# Where “and” joins values, the source holds several entries; their conditions need not be identical. Equal entries are not always repeated. Records with an inconclusive call do not appear. A call without a number means that no potency is given here. Some structures have more than one record in an assay (separate samples or runs), and their calls can disagree. Calls of active or inactive are those of the source. The call rests on the fitted dose curve; in most records, active means well fitted cell-killing curve with a large enough effect in the repeat runs; inconclusive means weak or mixed curves, or effect the other way; inactive means no such curve, though single readings can be large or run the other way.
# Assay: Caspase-3/7 induction in CHO-K1 cells by small molecules, qHTS cell viability counter screen (AID 1346979); further: nearly all actives have a fitted effect of over 35% in size
# Conditions: CellTiter-Fluor fluorescence, 17 h; series mostly up to 92.4 µM
# Text: National Center for Advancing Translational Sciences [NCATS]
# NIH Chemical Genomics Center [NCGC]
# U.S. Environmental Protection Agency [EPA]
# National Institutes of Environmental Health Sciences [NIEHS]
# National Toxicology Program [NTP]
# U.S. Food and Drug Administration [FDA]
# Apoptosis is a process of programmed cell death and plays a central role in the development of multicellular organisms. It is a highly regulated process and induces cell death by activating caspases, which are the members of cysteine aspartic acid-specific protease (caspase) family. Caspases involved in apoptosis are classified by their mechanism of action as initiator caspases (caspase-2, -8, -9 and -10) and executioner caspases (caspase-3, -6, and -7). Inhibition of apoptosis results in number of cancers, autoimmune diseases, inflammatory diseases and viral infection. To identify small molecule compounds that induce apoptosis, a homogeneous, luminescent Caspase-Glo 3/7 assay was used. Wild type CHO-K1 cells were used to screen Tox21 libraries for identifying caspase-3/7 activity inducers. Also cytotoxicity of the compounds was tested in parallel by measuring the cell viability using CellTiter-Fluor assay system in the same wells.
# Tox21 Assay Protocol Summary:
# CHO-K1 cells were dispensed at 1,500 per well in 5uL of culture medium into white solid bottom 1536-well plates (Corning Life Sciences, Corning, NY) using a Multidrop Combi (Thermo Scientific, Waltham, MA) dispenser. The assay plates were incubated at 37 C and 5% CO2 for 5hr, and then 23nL of compounds dissolved in DMSO and positive control were transferred using a Pintool station (Wako, San Diego, CA). The assay plates were incubated at 37C and 5% CO2 for 17hr. For cytotoxicity read, after 16hr incubation at 37C, 1uL CellTiter-Fluor reagent (Promega Corporation, Madison, WI) was added to each well of the assay plates using Flying Reagent Dispenser (FRD, Aurora Discovery, San Diego, CA). After 1hr incubation at 37C and 5% CO2, the fluorescence signal was quantified using a ViewLux plate reader (PerkinElmer, Shelton, CT).
# Potency means the concentration at half of the fitted maximal effect.
SMILES,Potency,"activity change, negative = cytotoxicity"
Cc1nc(-c2ccc(Cl)cc2)oc1COC(C)(C)C(=O)O,inactive,–
C=C(CC)C(=O)c1ccc(OCC(=O)O)c(Cl)c1Cl,68.1 µM (active) and inactive,–
CCn1c2ccccc2c2cc([N+](=O)[O-])ccc21,inactive,–
Cc1c(F)c(N2CCNC(C)C2)cc2c1c(=O)c(C(=O)O)cn2C1CC1 (stereo not given),inactive,–
O=C(/C=C/c1ccccc1)OC/C=C/c1ccccc1,inactive,–
C=C(C)C(=O)OCCCCCCCCCC,54.9 µM (active),–
Cc1cccc(C)c1NC(=O)c1ccc(N)cc1,inactive,–
OC1CCC(C2CCCCC2)CC1 (stereo not given),inactive,–
Cc1c2ccccc2c(C)c2c1ccc1ccccc12,61.1 µM (active),–
CN(C)c1ccc(C(=C2C=CC(=[N+](C)C)C=C2)c2ccc(N(C)C)cc2)cc1,1.71 µM (active) and 686 nM (active) and 2.37 µM (active),–
O=C1OC2(c3ccc(O)cc3Oc3cc(O)ccc32)c2ccc(N=C=S)cc21,inactive,–
S=c1nccc[nH]1,inactive,–
OC/C=C/CO,inactive,–
O=C(O)c1ccc2cc(C(=O)O)ccc2c1,inactive,–
O=[N+]([O-])c1cccc(C(F)(F)F)c1,inactive,–
CCCC(=O)OCCc1ccccc1,inactive,–
CC(=O)OCC=C(C)C,inactive,–
Cc1ccc(O)c(O)c1,52.9 µM (active),–
O=C(O)c1cc(O)c2ccccc2c1O,6.11 µM (active),–
COc1ccc2cc1Oc1ccc(cc1)C[C@H]1c3c(cc4c(c3Oc3cc5c(cc3OC)CCN(C)[C@@H]5C2)OCO4)CCN1C,29.8 µM (active),–

SMILES,Potency,"activity change, negative = cytotoxicity"
Cc1cc(-c2ccc(N=Nc3cc(S(=O)(=O)O)c4ccccc4c3N)c(C)c2)ccc1N=Nc1cc(S(=O)(=O)O)c2ccccc2c1N,54.8 µM (active),–
O=C1CCCCCCCCCCCCCCCO1,inactive,–
C#C[C@]1(OC(C)=O)CC[C@H]2[C@@H]3CCC4=C[C@@H](OC(C)=O)CC[C@@H]4[C@H]3CC[C@@]21C,33.5 µM (active),–
COC(=O)c1ccccc1C,inactive,–
CN(C)C(=O)COC(=O)Cc1ccc(OC(=O)c2ccc(N=C(N)N)cc2)cc1,inactive,–
CCCNCCC,inactive,–
CCCCCCCCCCC[C@@H](C[C@@H]1OC(=O)[C@H]1CCCCCC)OC(=O)[C@H](CC(C)C)NC=O,16.8 µM (active),–
Cc1ccc(C(=O)O)cc1,inactive,–
C[C@H]1NCc2cc(-c3ccc4c(=O)c(C(=O)O)cn(C5CC5)c4c3OC(F)F)ccc21,–,0.359% [at 19 µM] (inactive)
CCCCN(CCCC)CC(O)c1cc(Cl)cc2c1-c1ccc(Cl)cc1/C2=C/c1ccc(Cl)cc1 (stereo not given),26.6 µM (active),–
COC(=O)Nc1nc2ccc(C(=O)c3ccccc3)cc2[nH]1,8.41 µM (active),–
Cc1c(C)c([N+](=O)[O-])c(C(C)(C)C)c([N+](=O)[O-])c1C,inactive,–
CC[C@H](C)COC(=O)/C=C/c1ccc(N=Cc2ccc(OC)cc2)cc1,61 µM (active),–
CCC(COC(=O)CCS)(COC(=O)CCS)COC(=O)CCS,inactive,–
CC(=O)Oc1cc2c(s1)CCN(C(C(=O)C1CC1)c1ccccc1F)C2 (stereo not given),inactive,–
O=C(O)Cc1ccc2c(c1)C(=O)c1ccccc1CO2,inactive,–
CCCCCCCCCCOC(=O)c1ccccc1C(=O)OCCCCCCCC,inactive,–
CC(C)CCCCCOC(=O)CCS,inactive,–
C[C@@H](O)[C@H](N)C(=O)O,–,-0.658% [at 19 µM] (inactive)
CCCCCCCCCCCCCC[N+](C)(C)C,59.1 µM (active) and 38.5 µM (active),–
